According to PubChem BioAssay AID1159580 (chemical genetic matrix, 2015):
About 2,000 (36%) of roughly 5,500 compounds were called active. About 18% were inconclusive and are not listed. Rule as the data show it: active = normalized growth mostly below about 0.91 (no sharp cut-off); inconclusive = no clear call, values can overlap the other calls; inactive = mostly above about 0.92. The list shows a part of the results.

Test: chemical genetic growth profiling, strain panel (AID 1159580);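 also: tested at 20 µM; growth read once vehicle control cultures reached saturation at 30 °C; 1 = growth at the plate median or of vehicle wells; lower values mean less growth of the strain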
Settings: growth OD

Measured: normalized growth

C[C@@H]1CC[C@@]23CCC4(C)[C@@](C=CC5[C@@]6(C)CC[C@H](O)C(C)(C)C6CC[C@]54C)(OC2=O)C3[C@H]1C (stereo partly drawn)
active: S. cerevisiae deletion strains, locus YKL009W, strain mrt4, active compounds read low 1.26 [resistant] | S. cerevisiae deletion strains, locus YLR371W, strain rom2, active compounds read low 1.29 [resistant] | S. cerevisiae deletion strains, locus YOL012C, strain htz1 2.58 [resistant]
inactive: S. cerevisiae deletion strains, locus YJR043C, strain POL32, active compounds read low 1 | S. cerevisiae deletion strains, locus YJR066W, strain TOR1, active compounds read low 0.991 | S. cerevisiae deletion strains, locus YJR075W, strain HOC1, active compounds read low 1.02 | S. cerevisiae deletion strains, locus YKL085W, strain MDH1 (second series), active compounds read low 1 | S. cerevisiae deletion strains, locus YKL085W, strain MDH1, active compounds read low 1 | S. cerevisiae deletion strains, locus YKL160W, strain elf1, active compounds read low 1.01 | S. cerevisiae deletion strains, locus YKL190W, strain CNB1, active compounds read low 1.01 | S. cerevisiae deletion strains, locus YKR001C, strain vps1, active compounds read low 1.06 | S. cerevisiae deletion strains, locus YKR026C, strain gcn3, active compounds read low 1.01 | S. cerevisiae deletion strains, locus YKR091W, strain srl3, active compounds read low 1 | S. cerevisiae deletion strains, locus YLL001W, strain dnm1, active compounds read low 1.02 | S. cerevisiae deletion strains, locus YLL026W, active compounds read low 1 | S. cerevisiae deletion strains, locus YLL041C, strain sdh2, active compounds read low 1 | S. cerevisiae deletion strains, locus YLR027C, strain aat2, active compounds read low 1 | S. cerevisiae deletion strains, locus YLR039C, strain RIC1, active compounds read low 1.09 | S. cerevisiae deletion strains, locus YLR058C, strain SHM2, active compounds read low 1.02 | S. cerevisiae deletion strains, locus YLR102C, strain apc9, active compounds read low 1.03 | S. cerevisiae deletion strains, locus YLR113W, strain HOG1, active compounds read low 1.02 | S. cerevisiae deletion strains, locus YLR221C, strain rsa3, active compounds read low 0.998 | S. cerevisiae deletion strains, locus YLR258W, strain gsy2, active compounds read low 0.996 | S. cerevisiae deletion strains, locus YLR262C, strain YPT6 (second series), active compounds read low 1.02 | S. cerevisiae deletion strains, locus YLR262C, strain YPT6, active compounds read low 1.09 | S. cerevisiae deletion strains, locus YLR268W, strain sec22, active compounds read low 1.03 | S. cerevisiae deletion strains, locus YLR320W, strain mms22, active compounds read low 1.01 | S. cerevisiae deletion strains, locus YLR330W, strain CHS5, active compounds read low 1.03 | S. cerevisiae deletion strains, locus YLR342W, strain FKS1 (second series), active compounds read low 1.02 | S. cerevisiae deletion strains, locus YLR342W, strain FKS1, active compounds read low 1.01 | S. cerevisiae deletion strains, locus YLR357W, strain rsc2, active compounds read low 1.07 | S. cerevisiae deletion strains, locus YLR370C, strain arc18, active compounds read low 1.01 | S. cerevisiae deletion strains, locus YLR384C, strain iki3, active compounds read low 0.981 | S. cerevisiae deletion strains, locus YLR418C, strain cdc73, active compounds read low 1.07 | S. cerevisiae deletion strains, locus YML016C, strain PPZ1, active compounds read low 1.01 | S. cerevisiae deletion strains, locus YML032C, strain rad52, active compounds read low 1.02 | S. cerevisiae deletion strains, locus YML120C, strain ndi1, active compounds read low 1 | S. cerevisiae deletion strains, locus YML124C, strain tub3, active compounds read low 1 | S. cerevisiae deletion strains, locus YMR058W, strain fet3, active compounds read low 1 | S. cerevisiae deletion strains, locus YMR078C, strain ctf18, active compounds read low 0.991 | S. cerevisiae deletion strains, locus YMR125W, strain sto1, active compounds read low 1.01 | S. cerevisiae deletion strains, locus YMR129W, active compounds read low 0.997 | S. cerevisiae deletion strains, locus YMR205C, strain PFK2, active compounds read low 1.02 | S. cerevisiae deletion strains, locus YMR223W, strain ubp8, active compounds read low 1.08 | S. cerevisiae deletion strains, locus YMR231W, strain pep5, active compounds read low 0.98 | S. cerevisiae deletion strains, locus YMR307W, strain GAS1, active compounds read low 1.13 | S. cerevisiae deletion strains, locus YNL067W, strain RPL9B, active compounds read low 1.01 | S. cerevisiae deletion strains, locus YNL071W, strain lat1, active compounds read low 1.01 | S. cerevisiae deletion strains, locus YNL183C, strain NPR1, active compounds read low 0.998 | S. cerevisiae deletion strains, locus YNL209W, strain ssb2, active compounds read low 1.01 | S. cerevisiae deletion strains, locus YNL233W, strain BNI4, active compounds read low 1.05 | S. cerevisiae deletion strains, locus YNL248C, strain rpa49, active compounds read low 1.01 | S. cerevisiae deletion strains, locus YNL250W, strain rad50, active compounds read low 1 | S. cerevisiae deletion strains, locus YNL271C, strain bni1, active compounds read low 0.994 | S. cerevisiae deletion strains, locus YNL298W, strain CLA4, active compounds read low 1 | S. cerevisiae deletion strains, locus YNL307C, strain MCK1, active compounds read low 1 | S. cerevisiae deletion strains, locus YNL322C, strain KRE1 (second series), active compounds read low 0.998 | S. cerevisiae deletion strains, locus YNR049C, strain mso1, active compounds read low 1.01 | S. cerevisiae deletion strains, locus YNR052C, strain pop2, active compounds read low 1.02 | S. cerevisiae deletion strains, locus YOL006C, strain TOP1, active compounds read low 1.08 | S. cerevisiae deletion strains, locus YOL147C, strain pex11, active compounds read low 1.01 | S. cerevisiae deletion strains, locus YOR001W, strain rrp6, active compounds read low 1 | S. cerevisiae deletion strains, locus YOR061W, strain CKA2, active compounds read low 1.01 | S. cerevisiae deletion strains, locus YOR069W, strain VPS5, active compounds read low 1.01 | S. cerevisiae deletion strains, locus YOR070C, strain gyp1, active compounds read low 1.03 | S. cerevisiae deletion strains, locus YOR080W, strain dia2, active compounds read low 1.09 | S. cerevisiae deletion strains, locus YOR083W, strain WHI5, active compounds read low 1.01 | S. cerevisiae deletion strains, locus YOR106W, strain vam3, active compounds read low 1.02 | S. cerevisiae deletion strains, locus YOR136W, strain idh2, active compounds read low 1.06 | S. cerevisiae deletion strains, locus YOR144C, strain elg1, active compounds read low 0.997 | S. cerevisiae deletion strains, locus YOR184W, strain ser1, active compounds read low 1.05 | S. cerevisiae deletion strains, locus YOR231W, strain MKK1, active compounds read low 1.02 | S. cerevisiae deletion strains, locus YOR265W, strain rbl2, active compounds read low 1.01 | S. cerevisiae deletion strains, locus YOR270C, strain vph1, active compounds read low 1.05 | S. cerevisiae deletion strains, locus YOR290C, strain snf2, active compounds read low 1 | S. cerevisiae deletion strains, locus YOR316C, strain cot1, active compounds read low 1.03 | S. cerevisiae deletion strains, locus YPL051W, strain arl3, active compounds read low 1.02 | S. cerevisiae deletion strains, locus YPL055C, strain LGE1, active compounds read low 1.06 | S. cerevisiae deletion strains, locus YPL078C, strain atp4, active compounds read low 1.02 | S. cerevisiae deletion strains, locus YPL106C, strain sse1, active compounds read low 1.03 | S. cerevisiae deletion strains, locus YPL240C, strain hsp82, active compounds read low 1 | S. cerevisiae deletion strains, locus YPL256C, strain CLN2, active compounds read low 1.06 | S. cerevisiae deletion strains, locus YPR119W, strain clb2, active compounds read low 0.986 | S. cerevisiae deletion strains, locus YPR141C, strain kar3, active compounds read low 1 | S. cerevisiae deletion strains, locus YPR163C, strain tif3, active compounds read low 1 | S. cerevisiae deletion strains, locus YPR167C, strain met16, active compounds read low 1.05 | S. cerevisiae deletion strains, strain wtn01, active compounds read low 1 | S. cerevisiae strains, strain wild type, active compounds read low 1.02
